# High-throughput results: PubChem BioAssay, several laboratories
# In the library only some 2.4% were active in any assay of this set; here they are far more common.
# cardiac RTF act = cardiac RTF calcium sensitivity activators, primary screen, biochemical, IANBD-TnC fluorescence, EC20 calcium. AID 493008, 2010. Troponin I, cardiac muscle (Homo sapiens) + Troponin T, cardiac muscle (Homo sapiens) + …. IANBD-labeled TnC RTF fluorescence at EC20 calcium; 0% EC20 calcium, 100% full calcium. hit rate 0.24% among 340,000. activation, % at 7.2 µM;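 active means activation above the mean over all tested compounds plus 3 SD, cut at about 30% in these data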;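 further: rise in fluorescence read as greater calcium sensitivity of cardiac thin filaments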
# TMEM16A act = TMEM16A chloride channel activators or potentiators, primary screen, cell-based, HTS | B-score at 10 µM | hit rate 0.3% among 340,000 | AID 623877, 2012 | HEK293 TMEM16A/YFP-H148Q/I152L, iodide quench fluorescence; active compounds read low;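 active means fluorescence-ratio B-score plate-corrected deviation score at least 3 library SD below zero, with starting fluorescence score within 5 deviations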;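 further: channel opened by trigger with iodide after compound preincubation; score built on the fluorescence ratio of max minus min over baseline; more negative score means more quench and so TMEM16A activation or potentiation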
# TMEM16A inh = TMEM16A chloride channel inhibitors, primary screen, cell-based, HTS | normalized B-score (activity score, 25-100; higher = stronger inhibition) at 10 µM | AID 588511, 2011 | HEK293 TMEM16A/YFP iodide influx fluorescence, ionomycin | Anoctamin-1 (Mus musculus), Q8BHY3 | hit rate 1.2% among 310,000;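 active means ratio plate-corrected score three or more library SD toward inhibition, starting fluorescence score within five deviations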;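 further: score derived from kinetic fluorescence span divided by baseline fluorescence per well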
# RTF Ca sens inh = cardiac RTF calcium sensitivity inhibitors, primary screen, biochemical, IANBD-TnC fluorescence, EC70 calcium | Troponin I, cardiac muscle (Homo sapiens) + Troponin T, cardiac muscle (Homo sapiens) + … | IANBD-labeled cardiac RTF, Ca2+ fluorescence | inhibition, % at 7.15 µM | hit rate 0.12% among 340,000 | AID 493244, 2011;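 active means inhibition above the mean inhibition of all tested compounds plus 3 SD, cut at about 17% in these data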;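 further: assay run at fixed EC70 calcium of 1.6 mM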
# CRFBP-R2 agonist = agonists of CRF-BP/CRF-R2 complex, primary screen, cell-based, HEK293, calcium dye fluorescence, uHTS; CRF-binding protein / CRF receptor 2 complex (human); calcium dye fluorescence (FLIPR); percent of saturating CRF peptide response; activation, % at 13.2 µM; hit rate 0.46% among 350,000; AID 588473, 2011;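 active means activation of at least 50%, plus an integration ratio under a set limit after plate pattern correction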
# CRFBP-R2 block = antagonists of CRF-BP/CRF-R2 complex, primary screen, cell-based, HEK293, calcium dye fluorescence, uHTS; CRF-induced calcium fluorescence; inhibition, % at 11.8 µM; hit rate 0.59% among 350,000;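 active means inhibition of the ligand-induced calcium signal above about 50% at the single tested concentration, limit read from the data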
# TMEM16A reconf = TMEM16A chloride channel inhibitors, confirmation, cell-based, re-confirmation; hit rate 39% among 2,300; AID 652189, 2013; shares compounds with TMEM16A inh; HEK293 TMEM16A/YFP-H148Q, iodide quench fluorescence; ionomycin added to raise cell calcium; inhibition, % at 10 µM;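 active means mean duplicate percent inhibition, scaled so buffer wells are 0 and the reference blocker 100, over three buffer SD above buffer mean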
# TMEM16A Ca cntr = calcium mobilization in TMEM16A/YFP HEK293 cells, confirmation, counter-screen for TMEM16A inhibitor project; hit rate 2% among 2,300; calcium response (% of ionomycin), % at 10 µM; Fluo4 calcium mobilization; AID 652231, 2013; shares compounds with TMEM16A inh;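 active means duplicate-averaged calcium signal over 20% of the ionomycin maximum, relative to buffer baseline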;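 further: each well's signal is peak minus trough fluorescence divided by its pre-addition baseline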
# Parental YFP cnt = iodide YFP quench changes in parental YFP-HEK293, counter-screen for TMEM16A inhibitor project, cell-based | AID 652233, 2013 | YFP ratio F(max-min)/F0 at 10 µM | shares compounds with TMEM16A inh | 2,300 tested, under 10 active | ionomycin;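 active means yellow fluorescent protein signal ratio exceeding the buffer control mean by over 5 SD of those controls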;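 further: ratio is mean of duplicate wells from kinetic YFP trace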
# ClC-1 inh = ClC-1 chloride channel inhibition, selectivity assay for TMEM16A inhibitor project, cell-based, voltage-dependent ClC-1; ratio percent, % at 10 µM; CHO ClC-1-YFP, iodide influx fluorescence quench; iodide control reads 0, buffer control 100; AID 652236, 2013; shares compounds with TMEM16A inh; 2,300 tested, under 10 active;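 active means duplicate-mean ratio percent above the mean of iodide-only control wells, which defines zero, plus 5 of their SD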;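 further: higher percent means stronger block of ClC-1 iodide influx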
# Target sequence (P35524 whole entry, looked up): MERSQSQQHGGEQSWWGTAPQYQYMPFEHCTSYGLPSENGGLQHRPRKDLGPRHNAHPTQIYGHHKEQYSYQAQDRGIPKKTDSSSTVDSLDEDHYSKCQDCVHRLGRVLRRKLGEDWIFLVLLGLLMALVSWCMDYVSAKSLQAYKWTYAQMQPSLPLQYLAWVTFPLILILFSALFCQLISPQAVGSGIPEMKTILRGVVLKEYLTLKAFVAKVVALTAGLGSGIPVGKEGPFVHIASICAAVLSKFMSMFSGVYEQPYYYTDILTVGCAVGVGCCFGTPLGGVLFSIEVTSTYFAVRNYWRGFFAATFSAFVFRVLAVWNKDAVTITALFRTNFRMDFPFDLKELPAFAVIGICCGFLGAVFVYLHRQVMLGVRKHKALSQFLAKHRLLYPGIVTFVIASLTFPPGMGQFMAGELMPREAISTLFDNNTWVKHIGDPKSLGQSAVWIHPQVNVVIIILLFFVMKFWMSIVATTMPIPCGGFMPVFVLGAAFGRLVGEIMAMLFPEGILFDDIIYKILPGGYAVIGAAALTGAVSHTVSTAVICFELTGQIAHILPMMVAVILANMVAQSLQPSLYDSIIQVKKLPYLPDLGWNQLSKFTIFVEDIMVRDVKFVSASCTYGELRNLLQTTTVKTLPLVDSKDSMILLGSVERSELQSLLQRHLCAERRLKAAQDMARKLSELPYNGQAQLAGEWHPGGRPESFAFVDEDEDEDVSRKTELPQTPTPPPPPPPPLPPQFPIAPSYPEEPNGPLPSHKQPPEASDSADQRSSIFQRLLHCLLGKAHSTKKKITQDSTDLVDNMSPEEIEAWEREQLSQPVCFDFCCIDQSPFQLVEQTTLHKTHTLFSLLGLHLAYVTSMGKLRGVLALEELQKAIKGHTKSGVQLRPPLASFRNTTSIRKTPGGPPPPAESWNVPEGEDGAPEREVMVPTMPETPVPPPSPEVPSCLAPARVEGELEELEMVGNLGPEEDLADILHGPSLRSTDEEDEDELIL
# Hits are given with their value; 0 = inactive; - = no result given.
SMILES,cardiac RTF act,TMEM16A act,TMEM16A inh,RTF Ca sens inh,CRFBP-R2 agonist,CRFBP-R2 block,TMEM16A reconf,TMEM16A Ca cntr,Parental YFP cnt,ClC-1 inh
CC(C)NC(=S)NC(=O)c1ccc(Cl)cc1Cl,0,0,0,0,0,0,-,-,-,-
O=c1/c(=C\c2cccc(O)c2)sc2nc(-c3ccccc3)c(-c3ccccc3)n12,0,0,0,0,0,0,-,-,-,-
Cc1nnc(SCC(=O)c2cc(C)n(-c3ccc4c(c3)OCO4)c2C)s1,0,-6.1,25,0,63,0,0,21%,0,0
Cc1ccc(F)cc1NC(=O)c1ccc(NS(=O)(=O)c2ccc(Br)s2)cc1,0,0,25,0,0,0,0,0,0,0
N#CC1=C(N)NC(SCC(=O)O)=C(C#N)C12CCCC2,0,0,0,0,0,0,-,-,-,-
O=C(NC(Cc1ccccc1)C(=O)O)/C(=C\c1ccc(Cl)cc1)NC(=O)c1ccco1 (configuration not stated),0,0,0,0,0,0,-,-,-,-
C/C=C\C=C/C(=O)Nc1cccc(C2=NOC3(C2)C[C@H](C(N)=O)N(C(=O)Cc2ccc([N+](=O)[O-])cc2)C3)c1 (some centres not stated),0,0,0,0,0,0,-,-,-,-
Cc1ccc(S(=O)(=O)N2c3ccccc3CC2C)cc1 (configuration not stated),-,0,0,-,0,0,-,-,-,-
COc1ccccc1-c1c(C)nn2c(N3CCN(Cc4ccccc4)CC3)cc(C)nc12,0,0,0,0,0,0,-,-,-,-
Cc1[nH]n(-c2ccccc2)c(=O)c1C(c1ccc(O)c([N+](=O)[O-])c1)c1c(C)[nH]n(-c2ccccc2)c1=O,0,0,100,0,0,0,34%,0,0,0
Cc1ccc(S(=O)(=O)N2CCCCC2)cc1NS(=O)(=O)c1ccccc1F,0,0,-,0,0,0,-,-,-,-
Cc1cc(-c2nnc(SCC(=O)NC3CC3)n2C(C)C)cs1,0,0,0,0,0,0,-,-,-,-
COc1ccc(N2CC(C(=O)N3CCN(c4ccccc4F)CC3)CC2=O)cc1 (configuration not stated),0,0,0,0,0,0,-,-,-,-
COc1ccc(-c2csc(/C(C#N)=C\c3ccc(OC)c([N+](=O)[O-])c3)n2)cc1,0,0,0,0,0,0,-,-,-,-
CCCCn1c(N)c(N(CC)C(=O)c2c(CC)noc2C)c(=O)[nH]c1=O,0,0,0,0,0,0,-,-,-,-
COc1ccccc1C(=O)NCC(c1cccs1)N1CCc2ccccc21 (configuration not stated),0,0,25,0,0,0,0,0,0,0
O=C(CCC(=O)c1ccc(Br)cc1)Nc1cccnc1,0,0,0,0,0,0,-,-,-,-
CCCn1c2ccccc2c2nnc(SCC(=O)Nc3ncccn3)nc21,0,0,100,0,0,0,0,0,0,0
CCCCNC(=S)Nc1ccc(SC(F)F)cc1,0,0,100,0,0,0,54%,0,0,0
CC(OC(=O)Cn1c(C(F)(F)F)nc2ccccc21)C(=O)N1CCCc2ccccc21 (configuration not stated),0,0,100,0,0,0,0,0,0,0
CCc1ccc(Nc2nnc(SCC(=O)c3c(N)n(C4CC4)c(=O)[nH]c3=O)s2)cc1,0,0,-,0,0,0,-,-,-,-
Clc1ccc(C(c2nnnn2CCc2ccccc2)N2CCSCC2)cc1 (configuration not stated),0,0,0,0,0,0,-,-,-,-
O=C(c1ccccc1Cl)N1CCSCC1,0,0,0,0,0,0,-,-,-,-
CC(=O)NC(Cc1cccc(F)c1)C(=O)NC1CCN(c2ncccc2[N+](=O)[O-])CC1 (configuration not stated),0,0,0,0,0,0,-,-,-,-
COc1ccc(/C=C2\SC(=S)N(NS(=O)(=O)c3ccc(C)cc3)C2=O)c(OC)c1,0,0,25,0,0,0,23%,0,0,0
SMILES,cardiac RTF act,TMEM16A act,TMEM16A inh,RTF Ca sens inh,CRFBP-R2 agonist,CRFBP-R2 block,TMEM16A reconf,TMEM16A Ca cntr,Parental YFP cnt,ClC-1 inh
COc1ccc(CNCC(O)COc2ccc(C(C)(C)c3ccccc3)cc2)cc1 (configuration not stated),0,0,25,0,0,0,26.0%,0,0,0
Cc1cc(O)c(/C=N/OCc2ccc(Cl)cc2Cl)c(=O)o1,0,0,0,0,0,0,-,-,-,-
Cc1ccc(-c2nc3ncccn3c2Nc2ccc3c(c2)OCCO3)o1,0,0,0,0,0,0,-,-,-,-
O=C(c1ccc(F)cc1F)N1CCN(c2ccccn2)CC1,0,0,0,0,0,0,-,-,-,-
Cc1cc(C(=O)NC2CCCc3c2cnn3-c2cccc(C)c2C)no1 (configuration not stated),0,0,25,0,0,0,0,0,0,0
Cc1cccc(C)c1OCc1cc(C(=O)N2CCN(c3ccc(F)cc3)CC2)no1,0,0,25,0,0,0,24.0%,0,0,0
O=C(Nc1ccc2oc(-c3ccccc3F)nc2c1)c1ccc2c(c1)OCCO2,0,0,100,0,0,0,17.0%,0,0,0
O=C1CC(O)(C(F)(F)F)Oc2c1ccc1ccccc21 (configuration not stated),0,0,100,0,61.6,65.0,54.0%,37.5%,0,0
Cc1[nH]n(-c2ccccc2)c(=O)c1N=Nc1c(O)cc(S(=O)(=O)N(C)C)c2ccccc12,0,0,100,0,0,0,48%,0,0,0
COc1ccccc1-c1c(C)nn2c(N3CCCCCC3)cc(C)nc12,0,0,100,0,0,0,34.0%,0,0,0
O=C(CCN1C(=O)/C(=C/c2ccco2)SC1=S)Nc1ccc(O)cc1C(=O)O,0,0,0,0,0,0,0,0,0,0
Cc1ccc2oc(=O)n(Cc3ccccc3)c2c1,0,0,0,0,0,0,-,-,-,-
CC1CCCC(C)N1CCNC(=O)CCc1nnc2n(Cc3ccccc3)c(=O)c3ccccc3n12 (configuration not stated),0,0,0,0,0,0,-,-,-,-
O=C(CNS(=O)(=O)c1cccc(F)c1)OCC(=O)N1CCCC1=O,0,0,-,0,0,0,-,-,-,-
C=CCn1c(-c2ccc(OC)cc2)csc1=Nc1c(C)n(C)n(-c2ccccc2)c1=O,0,0,0,0,0,0,-,-,-,-
